“And” between values parts separate entries of the source, which are not always exact repeats. Identical values can stand only once. Records with an inconclusive call do not appear. The source made the active and inactive calls. Calls come from the whole dose curve; as a rule, active = well fitted cell-killing curve with a large enough effect in the repeat runs; inconclusive = weak or mixed curves; inactive = no such curve, though single readings can be large or run the other way.
Assay: qHTS assay to identify small molecule agonists of the peroxisome proliferator-activated receptor delta (PPARd) signaling pathway - cell viability counter screen (AID 743211); note: nearly all actives have a fitted effect of over 55% in size
Settings: PPARd-bla HEK293H viability, CellTiter-Glo luminescence, 17 h; series mostly up to 62.6 µM; activity change, negative = cytotoxicity: at the top concentration
In short: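 Viability of GeneBLAzer PPARd UAS-bla HEK293H cells was assessed after 17 h compound incubation at 37C, using CellTiter-Glo reagent added after the reporter read and luminescence recorded 30 min later.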
% is set by controls: 0 for no effect and ±100 for the full control effect; potency is the fitted concentration of half-maximal effect.

SMILES	Potency	activity change, negative = cytotoxicity
CCCCCCCCCCCCCC[N+](C)(C)C	37.6 µM (active) and 24.5 µM (active) and 26.6 µM (active)	
CC[C@H](C)COC(=O)/C=C/c1ccc(N=Cc2ccc(OC)cc2)cc1		-19.9% (inactive)
CCCCC(CC)CN1CN(CC(CC)CCCC)CC(C)(N)C1 (stereo not drawn)		-12.1% (inactive)

Assay: qHTS assay to identify small molecule antagonists of the peroxisome proliferator-activated receptor delta (PPARd) signaling pathway - cell viability counter screen (AID 743213); note: nearly all actives have a fitted effect of over 50% in size
Settings: PPARd-bla HEK293H viability, CellTiter-Glo luminescence, 17 h; series mostly up to 62 µM; viability change, negative = cytotoxic: at the top concentration
In short: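 Same-well viability: cells pre-incubated 5 h, dosed with compound plus 300 nM L165041, kept 17 h at 37 C, FRET substrate 2 h RT, then CellTiter-Glo 30 min RT and luminescence.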

SMILES	Potency	viability change, negative = cytotoxic
CN1CCC[C@@H]1CCO[C@](C)(c1ccccc1)c1ccc(Cl)cc1	26.6 µM (active)	
CCC(C)[O-].CCC(C)[O-].CCOC(=O)/C=C(/C)[O-].[Al+3]		1.58% (inactive)
CCC(C)(CCC(C)C)C(=O)[O][Sn]([CH3])([CH3])[O]C(=O)C(C)(CC)CCC(C)C (stereo not drawn)		-2.16% (inactive)
O=C(O)CCN(C1(C(=O)NO)CCCC1)S(=O)(=O)c1ccc(Oc2ccc(F)cc2)cc1		4.65% (inactive)
CC1=CCC(=C(C)C)CC1		-19.7% (inactive)
CCN(CCN)c1cccc(C)c1	inactive	
CC(C)(C)c1ccc(C(O)CCCN2CCC(C(O)(c3ccccc3)c3ccccc3)CC2)cc1 (stereo not drawn)	7.5 µM (active)	
COc1cc(/C=C/c2ccccc2)oc(=O)c1		14.3% [at 80.4 µM] (inactive)
Cc1c2ccccc2c(C)c2c1ccc1ccccc12	21.9 µM (active)	
COCCOc1cc2cc(C(=O)NC3CCN(C(C)C)CC3)n(CC(=O)Nc3ccc(Cl)cn3)c2cn1		-28.3% (inactive)
COc1cccc(OC)c1C(=O)O		-1.8% (inactive)
O=C(O)c1cc(N=Nc2ccc([N+](=O)[O-])cc2)ccc1O		-18.2% (inactive)
CCCC(=O)OCOC(=O)C1=C(C)NC(C)=C(C(=O)OC)C1c1cccc(Cl)c1Cl (stereo not drawn)		0.342% (inactive)
Clc1ccnc(Cl)n1		-7.07% [at 80.4 µM] (inactive)
CCO[Si](OCC)(OCC)OCC		-25.1% [at 80.4 µM] (inactive)

Source: PubChem BioAssay (Tox21)
